Four compounds from PubChem BioAssay (EPA / NIEHS) can be followed below.

Test [1] is described as follows: ATG_CRE_CIS: Attagene CIS-FACTORIAL HepG2 Assay for human cAMP Responsive Element (CRE) binding protein 3 (AID 2282926). The following applies: HepG2 CRE cis-reporter, Attagene multiplexed mRNA; actives raise or lower the signal. The gist of the method:
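Human liver HepG2, transient MRTU transfection, 24 h compound exposure. Total RNA → oligo(dT) RT → PCR → 6-FAM primer extension → HpaI cut → CE. Activity called both directions vs DMSO.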

For test [2], the target named is CCAAT/enhancer-binding protein beta (Homo sapiens) (UniProt P17676). Description: ATG_C_EBP_CIS: Attagene CIS-FACTORIAL HepG2 Assay for human CCAAT/Enhancer Binding Protein (C/EBP) beta (AID 2282927). The following applies: HepG2 Attagene cis-factorial transcription factor reporter; actives raise or lower the signal. The gist of the method: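 Transiently transfected HepG2 (MRTU library, endogenous TF-driven promoters); 24 h dosing; total RNA → oligo(dT) RT → PCR → 6-FAM primer extension → HpaI digest → CE; fit bidirectionally vs DMSO.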

Test [3] in a line: ATG_CMV_CIS: Attagene CIS-FACTORIAL HepG2 Assay for human CMV (Internal Marker) (AID 2282928).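 Note: endpoint acts as a background internal control marker rather than a target.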 To be noted: HepG2 CMV promoter reporter, transcription factor profiling; actives raise or lower the signal. The gist of the method:
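CMV internal-marker background readout in transiently transfected HepG2 cells bearing cis-regulated reporter units. Reporter mRNA is measured 24 h after dosing by RT-PCR and capillary electrophoresis, with bidirectional fitting against DMSO.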

Test [4] in a line: ATG_DR4_LXR_CIS: Attagene CIS-FACTORIAL HepG2 Assay for human Liver X Receptor (LXR), DR4 submotif (AID 2282929). To be noted: HepG2 Attagene DR4 cis-reporter, mRNA transcription; actives raise or lower the signal. The gist of the method: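 HepG2 cells transiently transfected with cis-promoter-driven multiplexed reporter units (DR4 element) were dosed for 24 h. Reporter mRNA was quantified by RT-PCR, fluorescent primer extension, HpaI digestion and capillary electrophoresis; bidirectional fitting versus DMSO baseline.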

Test [5] is described as follows: ATG_AP_1_CIS: Attagene CIS-FACTORIAL HepG2 Assay for human Activator Protein 1 (AP-1) (AID 2282931). To be noted: HepG2 Attagene cis-factorial AP-1 reporter mRNA; actives raise or lower the signal. The gist of the method:
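HepG2 cells transiently transfected with cis-element-driven multiplex reporter units; 24 h compound exposure. Reporter mRNA quantified by RT-PCR, FAM-labelled fragments resolved by capillary electrophoresis; bidirectional fit versus DMSO baseline.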

Test [6] in a line: ATG_AP_2_CIS: Attagene CIS-FACTORIAL HepG2 Assay for human Activator Protein 2 (AP-2) (AID 2282932). To be noted: HepG2 AP-2 cis-reporter, Attagene transcription factor profiling; actives raise or lower the signal. The gist of the method:
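Multiplexed mRNA reporter assay in HepG2: cis-regulated units report endogenous factor activity after 24 h treatment. Fluorescence from capillary electrophoresis of RT-PCR products gives the signal, with DMSO as baseline.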

Test [7] can be described thus: ATG_BRE_CIS: Attagene CIS-FACTORIAL HepG2 Assay for human Bone Morphogenetic Protein (BMP) Response Element (BRE) (AID 2282933). The following applies: HepG2 BMP response element reporter, Attagene transcription factor profiling; actives raise or lower the signal. The gist of the method: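 After a 24 h chemical treatment, transiently transfected HepG2 cells were lysed for RNA; reporter transcripts were quantified by fluorescent RT-PCR and capillary electrophoresis, normalised to DMSO.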

For test [8], the target named is Transcription factor E2F1 (Homo sapiens) (UniProt Q01094). Description: ATG_E2F_CIS: Attagene CIS-FACTORIAL HepG2 Assay for human E2F Transcription Factor 1 (AID 2282935). To be noted: HepG2 Attagene cis-reporter, E2F reporter RNA transcripts; actives raise or lower the signal. The gist of the method: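 Measures reporter transcript levels via RT-PCR with capillary electrophoresis detection in HepG2 cells harboring cis-regulated reporter units; 24 h post-dose; bidirectional curve fitting with DMSO as baseline.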

Test [9] can be described thus: ATG_E_Box_CIS: Attagene CIS-FACTORIAL HepG2 Assay for human Enhancer Box (E-box) (AID 2282936). The following applies: HepG2 E-box cis-reporter transcription, actives raise or lower the signal. The gist of the method: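 First, HepG2 cells receive multiple cis-regulated reporter constructs by transient transfection. Next, chemicals are applied for 24 h. Finally, reporter mRNA is quantified via RT-PCR and capillary electrophoresis, with DMSO as baseline.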

Test [10] in a line: ATG_M_61_CIS: Attagene CIS-FACTORIAL HepG2 Assay for M61 Transcription Factor (Internal Marker) (AID 2282937). To be noted: HepG2 Attagene CIS-FACTORIAL M61 internal marker reporter; actives raise or lower the signal. The gist of the method:
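HepG2 cells transiently transfected with cis-element-driven multiple reporter transcription units, dosed for 24 h. Reporter mRNA measured by RT-PCR, 6-FAM primer-extension labelling, HpaI digestion and capillary electrophoresis; bidirectional fit versus DMSO baseline.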

Test [11] in a line: ATG_EGR_CIS: Attagene CIS-FACTORIAL HepG2 Assay for human Early Growth Response 1 (EGR1) (AID 2282938). To be noted: HepG2 Attagene CIS-FACTORIAL EGR reporter mRNA; actives raise or lower the signal. The gist of the method:
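HepG2 cells transiently transfected with cis-promoter-driven multiplexed reporter transcription units; reporter mRNA measured 24 h after compound dosing by RT-PCR, 6-FAM primer extension, HpaI digestion and capillary electrophoresis. Bidirectional fit versus DMSO baseline.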

The nature of test [12]: ATG_Ets_CIS: Attagene CIS-FACTORIAL HepG2 Assay for human Erythroblast Transformation Specific (ETS) (AID 2282941). The following applies: HepG2 ETS cis-reporter transcription, actives raise or lower the signal. The gist of the method:
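HepG2 cells transfected with multiple cis-regulated reporter units measuring endogenous ETS-driven transcription, 24 h after dosing. Reporter mRNA quantified by RT-PCR with capillary electrophoresis; bidirectional fit relative to DMSO.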

Test [13] can be described thus: ATG_FoxO_CIS: Attagene CIS-FACTORIAL HepG2 Assay for human Forkhead box O (FoxO) (AID 2282943). The following applies: HepG2 Attagene cis-reporter, FoxO element, mRNA; actives raise or lower the signal. The gist of the method:
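Read-out: fluorescence of 6-FAM-labelled reporter cDNA fragments resolved by capillary electrophoresis. Transiently transfected HepG2 cells were dosed for 24 h; activity fitted in both directions relative to DMSO controls.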

Test [14] in a line: ATG_GATA_CIS: Attagene CIS-FACTORIAL HepG2 Assay for human GATA Binding Protein (AID 2282944). The following applies: HepG2 GATA cis-element reporter, Attagene multiplex mRNA; actives raise or lower the signal. The gist of the method: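 Measures endogenous transcription factor-driven reporter mRNA in HepG2 cells transiently carrying cis-regulated constructs. 24 h dosing; RNA via oligo(dT) reverse transcription, PCR, HpaI digestion, capillary electrophoresis; fitted relative to DMSO.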

A short description of test [15]: ATG_GLI_CIS: Attagene CIS-FACTORIAL HepG2 Assay for human Zinc Finger Protein GLI1 (AID 2282945). The following applies: HepG2, Attagene cis-factorial reporter mRNA, GLI element; actives raise or lower the signal. The gist of the method: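 Transiently transfected HepG2 cells report endogenous transcription factor activity via cis-element-driven reporter units. After 24 h compound exposure, reporter mRNA was measured by RT-PCR with capillary electrophoresis; bidirectional fitting against DMSO baseline.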

A short description of test [16]: ATG_ISRE_CIS: Attagene CIS-FACTORIAL HepG2 Assay for human Interferon Regulatory Factor 1 (IRF1) binding to an Interferon-Stimulated Response Element (ISRE) (AID 2282948). The following applies: HepG2 ISRE cis-reporter (Attagene), mRNA transcription readout; actives raise or lower the signal. The gist of the method: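 Transiently transfected HepG2 cells carrying cis-element reporter units, dosed 24 hours. Reporter mRNA quantified by RT-PCR, fluorescent primer extension, HpaI digestion and capillary electrophoresis. Bidirectional fitting relative to DMSO.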

Test [17] can be described thus: ATG_M_32_CIS: Attagene CIS-FACTORIAL HepG2 Assay for M32 Transcription Factor (Internal Marker) (AID 2282949).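 Note: background control marker of the multiplexed CIS panel rather than a real target.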 To be noted: HepG2 Attagene cis-factorial M32 reporter, mRNA; actives raise or lower the signal. The gist of the method: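 Following 24 h chemical exposure of HepG2 cells transiently expressing cis-promoter reporter constructs, reporter transcript levels were determined by RT-PCR with fluorescent labelling and capillary electrophoresis, then fitted bidirectionally against DMSO.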

Test [18] in a line: ATG_M_06_CIS: Attagene CIS-FACTORIAL HepG2 Assay for M06 Transcription Factor (Internal Marker) (AID 2282950). The following applies: HepG2 Attagene CIS-FACTORIAL M06 internal marker reporter; actives raise or lower the signal. The gist of the method: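 One of many multiplexed endpoints: HepG2 reporter mRNA after 24 h dosing, detected by RT-PCR and capillary electrophoresis fluorescence; gain or loss of signal analysed against DMSO.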

For test [19], the target named is Paired box protein Pax-6 (Homo sapiens) (UniProt P26367). Kind of test: ATG_Pax6_CIS: Attagene CIS-FACTORIAL HepG2 Assay for human Paired Box 6 (PAX6) (AID 2282956). To be noted: HepG2 CIS-FACTORIAL PAX6 reporter transcription, RNA readout; actives raise or lower the signal. The gist of the method: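 HepG2 cells transiently transfected with cis-promoter-driven multiplexed reporter units sensing endogenous transcription factor activity; 24 h chemical exposure. Reporter mRNA quantified by RT-PCR, 6-FAM labelling, HpaI digestion and capillary electrophoresis; bidirectional fit versus DMSO baseline.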

Test [20] can be described thus: ATG_PXRE_CIS: Attagene CIS-FACTORIAL HepG2 Assay for human Pregnane X Receptor Element (PXRE) (AID 2282957). To be noted: HepG2 Attagene CIS-FACTORIAL PXRE reporter, mRNA; actives raise or lower the signal. The gist of the method: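 Transfect HepG2 with MRTUs (cis promoter elements); dose chemical, incubate 24 h; isolate RNA, RT with oligo(dT), PCR, 6-FAM label, HpaI cut, CE. Gain/loss fit vs DMSO.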

By AC50 is commonly meant the concentration at which the activity in the assay is half-maximal.

Activity calls are given as the source filed them. Rule for the calls: active = hit-call score of the fitted dose curve at least 0.9, where 1 is the maximum; inactive = score below 0.9.

Sequence of CCAAT/enhancer-binding protein beta (Homo sapiens) (P17676 whole entry, looked up): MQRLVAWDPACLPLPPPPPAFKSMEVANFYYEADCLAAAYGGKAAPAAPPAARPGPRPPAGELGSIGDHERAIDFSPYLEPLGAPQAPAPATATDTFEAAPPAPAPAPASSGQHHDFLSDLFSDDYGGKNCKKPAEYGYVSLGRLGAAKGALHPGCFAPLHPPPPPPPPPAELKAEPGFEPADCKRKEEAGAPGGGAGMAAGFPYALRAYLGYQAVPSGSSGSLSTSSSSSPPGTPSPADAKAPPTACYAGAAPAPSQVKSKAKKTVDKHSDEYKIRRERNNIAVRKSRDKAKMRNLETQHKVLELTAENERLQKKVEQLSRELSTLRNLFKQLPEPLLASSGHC
Sequence of Paired box protein Pax-6 (Homo sapiens) (P26367 whole entry, looked up): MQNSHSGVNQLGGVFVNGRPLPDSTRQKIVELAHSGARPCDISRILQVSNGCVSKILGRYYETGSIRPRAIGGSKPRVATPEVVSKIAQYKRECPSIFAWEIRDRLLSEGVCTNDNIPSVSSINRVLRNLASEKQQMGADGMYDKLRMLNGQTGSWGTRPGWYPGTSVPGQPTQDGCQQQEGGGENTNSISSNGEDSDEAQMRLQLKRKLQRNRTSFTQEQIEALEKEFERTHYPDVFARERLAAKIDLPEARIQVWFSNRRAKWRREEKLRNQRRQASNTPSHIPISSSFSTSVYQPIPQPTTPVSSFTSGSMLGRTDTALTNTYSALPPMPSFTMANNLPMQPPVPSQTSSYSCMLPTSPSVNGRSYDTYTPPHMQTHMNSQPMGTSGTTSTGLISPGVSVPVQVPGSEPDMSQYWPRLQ
Sequence of Transcription factor E2F1 (Homo sapiens) (Q01094 whole entry, looked up): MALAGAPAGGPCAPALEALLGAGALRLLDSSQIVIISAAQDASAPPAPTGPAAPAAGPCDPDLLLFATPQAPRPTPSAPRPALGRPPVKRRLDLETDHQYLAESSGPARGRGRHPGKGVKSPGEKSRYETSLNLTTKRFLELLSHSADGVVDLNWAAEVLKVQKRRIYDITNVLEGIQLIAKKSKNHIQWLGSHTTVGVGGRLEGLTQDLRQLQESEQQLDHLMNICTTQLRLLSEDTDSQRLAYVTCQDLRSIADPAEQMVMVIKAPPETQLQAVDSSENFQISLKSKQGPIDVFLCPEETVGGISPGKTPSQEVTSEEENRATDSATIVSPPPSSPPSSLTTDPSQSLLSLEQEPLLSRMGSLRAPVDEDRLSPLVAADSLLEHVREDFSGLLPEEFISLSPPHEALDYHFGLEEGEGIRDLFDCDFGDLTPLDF

Turning to `CCC(C)=NO`, the call in test [1], in [2], in [3], in test [4], in test [5] and in test [6] was inactive. For the same compound, the outcome in test [7], in test [8], in test [9], in test [10], in test [11] and in [12] was inactive. Also, the outcome in test [13], in test [14], in [15], in test [16], in [17] and in test [18] was inactive. In addition, the outcome in [19] and in test [20] was inactive.
Take `O=[N+]([O-])c1ccc2nc[nH]c2c1`: the outcome in test [1], in test [2], in [3], in test [4], in [5] and in test [6] was inactive. For the same compound, the outcome in test [7], in test [8], in test [9], in test [10], in [11] and in test [12] was inactive. The outcome in test [13], in [14], in [15], in test [16], in [17] and in [18] was inactive. The outcome in test [19] and in test [20] was inactive.
Take `COCCCN`: the call in [1], in [2], in test [3], in [4], in test [5] and in test [6] was inactive. In addition, the outcome in [7], in [8], in test [9], in test [10], in [11] and in [12] was inactive. Besides, the outcome in test [13], in test [14], in test [15], in test [16], in test [17] and in test [18] was inactive. Also, the compound was called inactive in [19] and in [20].
As for `O=C(O)Cc1c[nH]c2ccccc12`, the outcome in test [1], in test [2], in [3], in [4], in [5] and in [6] was inactive. Also, the call in test [7], in [8], in test [9], in [10], in test [11] and in test [12] was inactive. Besides, the compound was classed as inactive in test [13], in test [14], in test [15], in [16], in test [17] and in test [18]. Further, in test [19], the call was inactive. Besides, the AC50 in test [20] was 35.4 µM (active).
